Each molecule was assayed on ANKK1. Conditions: concentration: 1 μM, replicates: in singlicate; n = 1.
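Note: KINOMEscan kinase panel screen.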

SMILES | %Inh [%]
Fc1cccc(COc2ccc(Nc3ncnc4cc[nH]c34)cc2Cl)c1 | 40
COc1cc2ncnc(Nc3ccc(OCc4ccccc4Br)c(Cl)c3)c2cc1OC.Cl [GI261590] | 0
CCn1c(-c2ccncc2)nc2cnccc21 [SB-735216] | 21
FC(F)(F)c1ccc(-c2nn3ncccc3c2-c2ccnc(Nc3cccc(C(F)(F)F)c3)n2)cc1 [GW828205] | 0
CNc1nccc(-c2c(-c3ccc(F)cc3)ncn2C2CCN(C)CC2)n1 [SB-222903] | 0
Cl.c1ccc(Cn2ncc3cc(Nc4ncnc5ccccc45)ccc32)cc1 [GW273749] | 0
Cc1ccc(NC(=O)c2cccc(C#N)c2)cc1-c1ccc(C(=O)Nc2ccncc2)cc1 [GSK1398463] | 0
COC(=O)c1c(-c2ccccc2)c2cc(Cl)ccc2c(=O)n1Cc1ccc(S(C)(=O)=O)cc1 | 0
COc1ccc(Nc2nccc(N3CCC(NC(=O)Nc4ccc5c(c4)OCO5)C3)n2)cc1 (centres unmarked) [GSK1379745] | 2
COc1ccc(Nc2nccc(N3CCC(NC(=O)c4cccc(NC(C)=O)c4)C3)n2)cc1 (centres unmarked) [GSK1379732] | 11
Cl.Cn1ccc(-c2cccc(Nc3ccnc4cc(-c5nccs5)ccc34)c2)n1 [GW525701] | 8
c1ccc(-c2ccc3c(-c4ccnc(Nc5ccc6c(c5)OCCO6)n4)cnn3n2)cc1 [GW818941] | 4
O=C(c1ccc(-c2cc(-c3c[nH]nc3-c3ccccn3)ccn2)cc1)N1CCCC1 [GW792479] | 0
Cc1ccc(C)c(NC(=O)NCCNc2ccnc(Nc3ccc(F)cc3)n2)c1 [GSK1379878] | 5
Cn1ccc2ncnc(Nc3ccc(Oc4cccc(Cl)c4)c(Cl)c3)c21 | 0
CCC(CC)(CC)n1cnc2c(N)ncnc21 [SKF-97620] | 17
COc1ccc(NC(=O)c2ccc(-c3cc(-c4nnc(C)o4)ccc3C)cc2)cc1 [GW595885] | 0
CN1CCC(n2cnc(-c3ccc(F)cc3)c2-c2ccnc(NC3CCNCC3)n2)CC1 [SB-229482] | 0

SMILES | %Inh [%]
Cn1ccc2ncnc(Oc3ccc(NC(=O)Nc4cccnc4)c(Cl)c3)c21 | 0
CC(=O)Nc1n[nH]c2ncc(-c3ccccc3)cc12 [SB-548492] | 20
CS(=O)(=O)CCNCc1nc(-c2ccc3ncnc(Nc4ccc(OCc5cccc(F)c5)c(Cl)c4)c3c2)cs1.Cl [GW583340] | 0
O=C(Nc1ccccc1F)NC1CCN(c2ccnc(Nc3ccc(F)cc3)n2)C1 (centres unmarked) [GSK1379722] | 0
Cc1cccc(-c2nc(Nc3ccc4[nH]nnc4c3)c3ccccc3n2)n1 [GW867587] | 0
Clc1cccc(-c2nc(Nc3ccncc3)c3ccccc3n2)c1 [GW873004] | 0
CCCc1ccc(S(=O)(=O)NC2CCN(c3ccnc(Nc4ccc(OC)cc4)n3)C2)cc1 (centres unmarked) [GSK1379737] | 0
CCc1nc(-c2cccc(N(C)S(=O)(=O)c3ccccc3)c2)c(-c2ccnc(Nc3ccc(N4CCN(C(C)=O)CC4)nc3)n2)s1 [GSK1645895] | 26
Nc1n[nH]c2nnc(-c3ccccc3)cc12 [SB-517389] | 0
O=C(Nc1n[nH]c2nc(-c3ccco3)c(Br)cc12)c1ccc(CN2CCCC2)cc1.O=C(O)[C@H](O)[C@@H](O)C(=O)O [SB-742352] | 0
CC(C)(C)OC(=O)NC1CCCN(c2cc(-c3ccc4c(N)n[nH]c4c3)nc(N)n2)C1 (centres unmarked) [GSK2286096] | 7
FC(F)(F)c1cc(Nc2nccc(-c3c(-c4ccc(Cl)cc4)nn4ncccc34)n2)ccc1Cl [GW829351] | 0
O=C(Nc1ccccc1)Nc1ccc(Oc2ccc3nccn3n2)cc1 | 0
COc1ccc(-c2oc3ncnc(N)c3c2-c2ccc(OC)cc2)cc1 [SB-589132] | 0
OCCOCCn1ccc2ncnc(Nc3ccc(Oc4cccc(Cl)c4)c(Cl)c3)c21 | 0
CNc1nccc(-c2c(-c3ccc(F)cc3)ncn2CCCN2CCOCC2)n1 [SB-222516] | 39
NC(=O)c1sc(-n2cnc3ccccc32)cc1OCc1ccccc1F [GSK1024306] | 0

— paper PMC5540273 (PLoS ONE, 2017)
